Test results as given in PubChem BioAssay (NCI).
Compounds without any hit were thinned out: in the full panel of roughly 79,000, 15% have a hit. Rule as the data show it: active = growth inhibition above about 70%; inactive = the rest.

Columns and labels:
[1] = NCI Yeast Anticancer Drug Screen. Data for the rad52 strain (AID 147);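 also: 0% = growth of vehicle-treated control cultures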; conditions: S. cerevisiae rad52 mutant growth inhibition, stronger effect = higher value
How it was run: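 Here a repair-compromised yeast strain receives each compound; its growth is then quantified and normalised to vehicle-only controls.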

[2] = NCI Yeast Anticancer Drug Screen. Data for the wt1 strain (AID 149);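 also: 0% = growth of vehicle-treated wt1 cultures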; conditions: S. cerevisiae wt1 strain (SPY 50644) growth inhibition, stronger effect = higher value
How it was run: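 The wt1 strain was treated with compounds, and growth was compared with vehicle-treated cultures to give inhibition.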

[3] = NCI Yeast Anticancer Drug Screen. Data for the rad50EPP+ strain (AID 151);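 also: 0% = growth of vehicle-treated control cultures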; conditions: S. cerevisiae rad50 mutant strain, stronger effect = higher value
How it was run: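 Read-out is yeast growth inhibition relative to vehicle; cells used were the rad50EPP+ strain.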

[4] = NCI Yeast Anticancer Drug Screen. Data for the mgt1 strain (AID 153); conditions: S. cerevisiae mgt1 mutant growth inhibition, stronger effect = higher value
How it was run: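 Measured: inhibition of mgt1 yeast growth by compound, normalized to vehicle-treated cultures.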

[5] = NCI Yeast Anticancer Drug Screen. Data for the rad50 strain (AID 155);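 also: 0% = growth of vehicle-only cultures of the same strain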; conditions: S. cerevisiae rad50 strain growth inhibition, stronger effect = higher value
How it was run: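 Cells are treated with compound, grown, and their growth is then scored against vehicle-only cultures of the same repair-deficient yeast strain.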

[6] = NCI Yeast Anticancer Drug Screen. Data for the mec2-1 strain (AID 157); conditions: S. cerevisiae mec2-1 strain, stronger effect = higher value
How it was run: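 Using mec2-1 yeast: add compound, measure growth, express inhibition versus vehicle-treated cultures.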

[7] = NCI Yeast Anticancer Drug Screen. Data for the rad14 strain (AID 159);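 also: 0% = growth of vehicle-treated control cultures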; conditions: S. cerevisiae rad14 strain growth inhibition, stronger effect = higher value
How it was run: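 Readout: yeast growth inhibition, referenced to vehicle-only cultures. Strain bears a defined alteration in DNA damage repair.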

[8] = NCI Yeast Anticancer Drug Screen. Data for the sgs1 mgt1 strain (AID 161);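 also: 0% = growth of cultures given vehicle only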; conditions: S. cerevisiae sgs1 mgt1 strain, stronger effect = higher value
How it was run: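 Yeast cells carrying a defined DNA-repair defect were exposed to test compounds. Growth inhibition was measured relative to vehicle-treated controls.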

[9] = NCI Yeast Anticancer Drug Screen. Data for the CLN2oe strain (AID 163);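 also: 0% = growth of vehicle-only control cultures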; conditions: S. cerevisiae CLN2oe strain, stronger effect = higher value
How it was run: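 Whole-cell yeast growth assay. A strain engineered for altered cell-cycle control received compound, and inhibition relative to vehicle-treated cultures was recorded.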

[10] = NCI Yeast Anticancer Drug Screen. Data for the cln2 rad14 strain (AID 165);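 also: 0% = growth equal to vehicle treated cultures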; conditions: S. cerevisiae cln2 rad14 strain, stronger effect = higher value
How it was run: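 Yeast strain cln2 rad14, bearing defects in cell cycle control and DNA repair, serves as the test system; values reflect growth inhibition compared with vehicle.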

[11] = NCI Yeast Anticancer Drug Screen. Data for the bub3 strain (AID 167); conditions: S. cerevisiae bub3 mutant strain, stronger effect = higher value
How it was run: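 Part of a panel of yeast mutants defective in DNA damage repair or cell cycle regulation. Each strain is grown with compound, and inhibition is calculated relative to solvent-treated cultures.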

[12] = NCI Yeast Anticancer Drug Screen. Data for the wt2 strain (AID 169);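 also: 0% = growth of vehicle-treated yeast cultures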; conditions: S. cerevisiae wt2 strain growth inhibition, stronger effect = higher value
How it was run: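 Treated yeast vs. vehicle-treated yeast: growth inhibition determined.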

[13] = NCI Yeast Anticancer Drug Screen. Data for the mlh1 strain (AID 171);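 also: 0% = growth of vehicle-treated control cultures of the same strain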; conditions: S. cerevisiae mlh1 strain growth inhibition, stronger effect = higher value
How it was run: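 A yeast strain with a defined genetic lesion serves as the test organism. Cultures receive compound or vehicle, and growth is measured.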

[14] = NCI Yeast Anticancer Drug Screen. Data for the mlh1 rad18 strain (AID 175); conditions: S. cerevisiae mlh1 rad18 strain growth inhibition, stronger effect = higher value
How it was run: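 Steps: expose repair-defective yeast to compound; measure growth; express inhibition against vehicle-treated controls.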

[15] = NCI Yeast Anticancer Drug Screen. Data for the rad18 strain (AID 177); conditions: S. cerevisiae rad18 mutant growth inhibition, stronger effect = higher value
How it was run: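 Measured value is growth inhibition of a yeast strain bearing a DNA repair alteration, referenced to vehicle-treated cells.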

[16] = at 5.0 µM (retest, dose inferred, filed as 0.5)
[17] = at 50.0 µM (retest, dose inferred, filed as 5.0)

Measured: growth inhibition

CCOc1ccc(C(=O)CCC(=O)O)c(C)c1
inactive: [1]; at 1.2 µM -1% | [1]; at 3.7 µM 0% | [1]; at 11.0 µM -5% | [1]; at 33.0 µM -1% | [1]; at 100.0 µM 4% | [2]; at 1.2 µM 3% | [2]; at 3.7 µM -1% | [2]; at 11.0 µM 4% | [2]; at 33.0 µM 5% | [2]; at 100.0 µM 17% | [3]; at 1.2 µM -2% | [3]; at 3.7 µM -2% | [3]; at 11.0 µM 0% | [3]; at 33.0 µM -3% | [3]; at 100.0 µM 3% | [4]; at 1.2 µM -4% | [4]; at 3.7 µM -3% | [4]; at 11.0 µM 1% | [4]; at 33.0 µM 2% | [4]; at 100.0 µM 21% | [5]; at 1.2 µM -2% | [5]; at 3.7 µM 4% | [5]; [16] 13% | [5]; at 11.0 µM 1% | [5]; at 33.0 µM 8% | [5]; [17] 14% | [5]; at 100.0 µM 12% | [6]; at 1.2 µM 0% | [6]; at 3.7 µM -7% | [6]; [16] -10% | [6]; at 11.0 µM -16% | [6]; at 33.0 µM 4% | [6]; [17] 13% | [6]; at 100.0 µM 15% | [7]; at 1.2 µM 0% | [7]; at 3.7 µM 1% | [7]; at 11.0 µM 7% | [7]; at 33.0 µM 13% | [7]; at 100.0 µM 25% | [8]; [16] 9% | [8]; [17] 4% | [9]; at 1.2 µM 0% | [9]; at 3.7 µM -1% | [9]; at 11.0 µM 4% | [9]; at 33.0 µM 12% | [9]; at 100.0 µM 20% | [10]; [16] -12% | [10]; [17] 44% | [11]; at 1.2 µM -9% | [11]; at 3.7 µM -11% | [11]; [16] -17% | [11]; at 11.0 µM -1% | [11]; at 33.0 µM -8% | [11]; [17] 14% | [11]; at 100.0 µM 36% | [12]; at 1.2 µM 1% | [12]; at 3.7 µM 2% | [12]; at 11.0 µM 2% | [12]; at 33.0 µM 6% | [12]; at 100.0 µM 16% | [13]; at 1.2 µM -2% | [13]; at 3.7 µM -6% | [13]; at 11.0 µM -10% | [13]; at 33.0 µM 3% | [13]; at 100.0 µM 12% | [14]; [16] 16% | [14]; [17] -1% | [15]; at 1.2 µM -2% | [15]; at 3.7 µM -4% | [15]; at 11.0 µM -6% | [15]; at 33.0 µM -16% | [15]; at 100.0 µM -17%
